Measurements: PubChem BioAssay AID1159580 (chemical genetic matrix, 2015)
“And” between values parts separate entries of the source, which are not always exact repeats. Equal values may be shown once. About 2,000 (36%) of roughly 5,500 compounds were called active. About 18% were inconclusive and are not listed. No stated cut-off is given here; in the data, active means normalized growth mostly below about 0.91 (no sharp cut-off); inconclusive means no clear call, values can overlap the other calls; inactive means mostly above about 0.92. The list shows a part of the results.

Assay: chemical genetic growth profiling, strain panel (AID 1159580);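 further: tested at 20 µM; growth read once vehicle control cultures reached saturation at 30 °C; 1 = growth at the plate median or of vehicle wells; lower values mean less growth of the strain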
Conditions: growth OD

Measured: normalized growth

NC(N)=NCCCCN=C(N)N
inactive: S. cerevisiae deletion strains, locus YKL009W, strain mrt4, hits give low values 1 | S. cerevisiae deletion strains, locus YKL068W, hits give low values 0.988 | S. cerevisiae deletion strains, locus YKL085W, strain MDH1 (second series), hits give low values 1.03 | S. cerevisiae deletion strains, locus YKL085W, strain MDH1, hits give low values 1.03 | S. cerevisiae deletion strains, locus YKL160W, strain elf1, hits give low values 1.02 | S. cerevisiae deletion strains, locus YKL190W, strain CNB1, hits give low values 0.985 | S. cerevisiae deletion strains, locus YKR001C, strain vps1, hits give low values 1.01 | S. cerevisiae deletion strains, locus YKR026C, strain gcn3, hits give low values 0.995 | S. cerevisiae deletion strains, locus YKR091W, strain srl3, hits give low values 1 | S. cerevisiae deletion strains, locus YLL001W, strain dnm1, hits give low values 1.01 | S. cerevisiae deletion strains, locus YLL026W, hits give low values 1.01 | S. cerevisiae deletion strains, locus YLL041C, strain sdh2, hits give low values 0.986 | S. cerevisiae deletion strains, locus YLR027C, strain aat2, hits give low values 1 | S. cerevisiae deletion strains, locus YLR039C, strain RIC1, hits give low values 0.99 | S. cerevisiae deletion strains, locus YLR058C, strain SHM2, hits give low values 0.972 | S. cerevisiae deletion strains, locus YLR102C, strain apc9, hits give low values 0.993 | S. cerevisiae deletion strains, locus YLR113W, strain HOG1, hits give low values 0.97 | S. cerevisiae deletion strains, locus YLR221C, strain rsa3, hits give low values 1.04 | S. cerevisiae deletion strains, locus YLR258W, strain gsy2, hits give low values 1.01 | S. cerevisiae deletion strains, locus YLR262C, strain YPT6 (second series), hits give low values 1.02 | S. cerevisiae deletion strains, locus YLR262C, strain YPT6, hits give low values 0.963 | S. cerevisiae deletion strains, locus YLR268W, strain sec22, hits give low values 0.978 | S. cerevisiae deletion strains, locus YLR320W, strain mms22, hits give low values 1.05 | S. cerevisiae deletion strains, locus YLR330W, strain CHS5, hits give low values 0.993 | S. cerevisiae deletion strains, locus YLR342W, strain FKS1 (second series), hits give low values 1.03 | S. cerevisiae deletion strains, locus YLR342W, strain FKS1, hits give low values 0.993 | S. cerevisiae deletion strains, locus YLR357W, strain rsc2, hits give low values 0.998 | S. cerevisiae deletion strains, locus YLR370C, strain arc18, hits give low values 0.991 | S. cerevisiae deletion strains, locus YLR371W, strain rom2, hits give low values 0.95 | S. cerevisiae deletion strains, locus YLR384C, strain iki3, hits give low values 0.997 | S. cerevisiae deletion strains, locus YLR418C, strain cdc73, hits give low values 0.971 | S. cerevisiae deletion strains, locus YML016C, strain PPZ1, hits give low values 0.992 | S. cerevisiae deletion strains, locus YML032C, strain rad52, hits give low values 1.01 | S. cerevisiae deletion strains, locus YML120C, strain ndi1, hits give low values 0.998 | S. cerevisiae deletion strains, locus YML124C, strain tub3, hits give low values 0.997 | S. cerevisiae deletion strains, locus YMR058W, strain fet3, hits give low values 0.998 | S. cerevisiae deletion strains, locus YMR078C, strain ctf18, hits give low values 0.992 | S. cerevisiae deletion strains, locus YMR125W, strain sto1, hits give low values 0.963 | S. cerevisiae deletion strains, locus YMR129W, hits give low values 1 | S. cerevisiae deletion strains, locus YMR205C, strain PFK2, hits give low values 1.03 | S. cerevisiae deletion strains, locus YMR223W, strain ubp8, hits give low values 1.01 | S. cerevisiae deletion strains, locus YMR231W, strain pep5, hits give low values 0.993 | S. cerevisiae deletion strains, locus YMR263W, strain SAP30, hits give low values 0.953 and 0.994 | S. cerevisiae deletion strains, locus YMR307W, strain GAS1, hits give low values 1.06 and 0.991 | S. cerevisiae deletion strains, locus YNL067W, strain RPL9B, hits give low values 0.972 | S. cerevisiae deletion strains, locus YNL071W, strain lat1, hits give low values 0.991 | S. cerevisiae deletion strains, locus YNL128W, strain TEP1, hits give low values 0.92 and 0.999 | S. cerevisiae deletion strains, locus YNL153C, strain GIM3, hits give low values 0.978 | S. cerevisiae deletion strains, locus YNL175C, strain NOP13, hits give low values 1.01 | S. cerevisiae deletion strains, locus YNL183C, strain NPR1, hits give low values 0.92 | S. cerevisiae deletion strains, locus YNL197C, strain WHI3, hits give low values 1.02 | S. cerevisiae deletion strains, locus YNL209W, strain ssb2, hits give low values 1.01 | S. cerevisiae deletion strains, locus YNL224C, strain SQS1, hits give low values 1.01 | S. cerevisiae deletion strains, locus YNL233W, strain BNI4, hits give low values 0.979 | S. cerevisiae deletion strains, locus YNL248C, strain rpa49, hits give low values 0.967 | S. cerevisiae deletion strains, locus YNL250W, strain rad50, hits give low values 0.98 | S. cerevisiae deletion strains, locus YNL271C, strain bni1, hits give low values 0.994 | S. cerevisiae deletion strains, locus YNL298W, strain CLA4, hits give low values 0.994 | S. cerevisiae deletion strains, locus YNL307C, strain MCK1, hits give low values 1.01 | S. cerevisiae deletion strains, locus YNL322C, strain KRE1 (second series), hits give low values 1 | S. cerevisiae deletion strains, locus YNL322C, strain KRE1, hits give low values 0.977 | S. cerevisiae deletion strains, locus YNR049C, strain mso1, hits give low values 0.997 | S. cerevisiae deletion strains, locus YNR052C, strain pop2, hits give low values 0.997 | S. cerevisiae deletion strains, locus YOL006C, strain TOP1, hits give low values 0.957 | S. cerevisiae deletion strains, locus YOL012C, strain htz1 0.788 | S. cerevisiae deletion strains, locus YOL147C, strain pex11, hits give low values 0.993 | S. cerevisiae deletion strains, locus YOR001W, strain rrp6, hits give low values 0.97 | S. cerevisiae deletion strains, locus YOR061W, strain CKA2, hits give low values 0.955 | S. cerevisiae deletion strains, locus YOR069W, strain VPS5, hits give low values 0.999 | S. cerevisiae deletion strains, locus YOR070C, strain gyp1, hits give low values 1.02 | S. cerevisiae deletion strains, locus YOR080W, strain dia2, hits give low values 1.01 | S. cerevisiae deletion strains, locus YOR083W, strain WHI5 (second series), hits give low values 0.988 | S. cerevisiae deletion strains, locus YOR083W, strain WHI5, hits give low values 1.04 | S. cerevisiae deletion strains, locus YOR106W, strain vam3, hits give low values 1.03 | S. cerevisiae deletion strains, locus YOR136W, strain idh2, hits give low values 0.997 | S. cerevisiae deletion strains, locus YOR144C, strain elg1, hits give low values 0.999 | S. cerevisiae deletion strains, locus YOR184W, strain ser1, hits give low values 1.03 | S. cerevisiae deletion strains, locus YOR231W, strain MKK1, hits give low values 0.968 | S. cerevisiae deletion strains, locus YOR265W, strain rbl2, hits give low values 1.01 | S. cerevisiae deletion strains, locus YOR270C, strain vph1, hits give low values 0.991 | S. cerevisiae deletion strains, locus YOR290C, strain snf2, hits give low values 0.968 | S. cerevisiae deletion strains, locus YOR316C, strain cot1, hits give low values 0.988 | S. cerevisiae deletion strains, locus YPL051W, strain arl3, hits give low values 1.04 | S. cerevisiae deletion strains, locus YPL055C, strain LGE1, hits give low values 0.95 and 0.989 | S. cerevisiae deletion strains, locus YPL078C, strain atp4, hits give low values 1.01 | S. cerevisiae deletion strains, locus YPL106C, strain sse1, hits give low values 1.01 | S. cerevisiae deletion strains, locus YPL240C, strain hsp82, hits give low values 1.01 | S. cerevisiae deletion strains, locus YPL241C, strain CIN2, hits give low values 0.988 and 0.994 | S. cerevisiae deletion strains, locus YPL256C, strain CLN2, hits give low values 0.979 | S. cerevisiae deletion strains, locus YPR119W, strain clb2, hits give low values 1 | S. cerevisiae deletion strains, locus YPR141C, strain kar3, hits give low values 0.975 | S. cerevisiae deletion strains, locus YPR163C, strain tif3, hits give low values 1 | S. cerevisiae deletion strains, locus YPR167C, strain met16, hits give low values 0.988 | S. cerevisiae deletion strains, strain wtn01, hits give low values 0.983 | S. cerevisiae strains, strain wild type, hits give low values 0.998
